Some test systems named below: OVCAR-8 ovarian; OVCAR-5 ovarian; OVCAR-4 ovarian; SK-OV-3 ovarian; OVCAR-3 ovarian; HS 578T breast; NCI/ADR-RES ovarian; T-47D breast; BT-549 breast; MDA-MB-435 melanoma; SW-620 colon; MCF7 breast; HCT-116 colon; HCC-2998 colon; KM12 colon; IGROV1 ovarian.
Holding throughout (assay): NCI-60 one-dose screen, 48 h (100 = growth as untreated, 0 = no growth, -100 = all killed)
Details in all cases: 10 µM unless noted

The results in this text go back to PubChem BioAssay (NCI).

Compounds without any hit were thinned out: in the full panel of roughly 83,000, 20% have a hit.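 Activity criterion: percent growth below 10, measured after cells in 96-well plates were exposed to a single compound concentration for 48 hours.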 Values without a mark were called inactive. Activity calls are given as the source filed them.

Take `COc1ccc(C(=O)COc2cccc(/C=C3\Oc4ccc5ccccc5c4C3=O)c2)cc1`: the growth was 70.1% in the assay on OVCAR-8 ovarian; 103% in the assay on OVCAR-5 ovarian; 94.9% in the assay with OVCAR-4 ovarian; 99.5% with SK-OV-3 ovarian; 72.4% with OVCAR-3 ovarian; 93.3% in the assay on HS 578T breast. In addition, the growth in the assay with NCI/ADR-RES ovarian was 96.4%; in the assay with T-47D breast, 37.9%; in the assay with BT-549 breast, -96.9% (active); with MDA-MB-435 melanoma, 94.7%; in the assay on SW-620 colon it was 19%; with MCF7 breast it was 10.1%. In addition, the growth in the assay with HCT-116 colon was 29%; with HCC-2998 colon, 60%; in the assay with KM12 colon it was 97.9%.

In the case of `COc1ccc2c(c1)[nH]c(=O)c1c3cc(OC)c(OC)cc3cn21`, the growth in the assay with OVCAR-8 ovarian is 16%; in the assay on OVCAR-5 ovarian, 49.4%; with OVCAR-4 ovarian it was 44.2%; in the assay with SK-OV-3 ovarian, 40.2%; in the assay on IGROV1 ovarian, -9.03% (active); in the assay on NCI/ADR-RES ovarian, 14.8%. In addition, the growth in the assay with BT-549 breast is 10.5%; in the assay with MDA-MB-435 melanoma, -20.3% (active); in the assay with SW-620 colon, 31.7%; in the assay with MCF7 breast it was 17.5%; in the assay with HCT-116 colon it was -18.8% (active); in the assay with HCC-2998 colon, 25.8%. The growth in the assay with KM12 colon is -33% (active).

As for `CCC(C)(C)C(=O)O[C@H]1C[C@@H](C)C=C2C=C[C@H](C)[C@H](CC[C@@H]3C[C@@H](O)CC(=O)O3)[C@H]21`, the growth is 48% in the assay with OVCAR-8 ovarian; 87.1% in the assay on OVCAR-5 ovarian; 70% in the assay on SK-OV-3 ovarian; 28.8% in the assay with IGROV1 ovarian; 85.7% with OVCAR-3 ovarian; 42.4% with HS 578T breast. Also, the growth in the assay with NCI/ADR-RES ovarian was 25.5%; in the assay on T-47D breast, 92.1%; in the assay on BT-549 breast, 84%; with MDA-MB-435 melanoma, 68.8%; with SW-620 colon it was 61.2%; in the assay on HCC-2998 colon, 71.9%. In addition, in the assay with KM12 colon, the growth is 90.7%.

As to `NC(=Nc1ccccc1)SCCCCSC(N)=Nc1ccccc1`, the growth with OVCAR-8 ovarian was 83.7%; with OVCAR-5 ovarian, 83.3%; with OVCAR-4 ovarian it was 77.3%; in the assay on SK-OV-3 ovarian, 108%; with IGROV1 ovarian, 75.3%; with OVCAR-3 ovarian it was 72%. Besides, the growth is 66.3% in the assay on NCI/ADR-RES ovarian; 86.4% with BT-549 breast; 89.4% in the assay with MDA-MB-435 melanoma; 92.3% in the assay with SW-620 colon; 87.5% in the assay on MCF7 breast; 88% with HCT-116 colon. Also, the growth is 77.6% with HCC-2998 colon and 94.2% in the assay on KM12 colon.

With `NC(=O)SCC(=O)Nc1ccccc1-c1ccccc1`, the growth with OVCAR-8 ovarian was 111%; in the assay on OVCAR-5 ovarian, 104%; in the assay on OVCAR-4 ovarian it was 111%; in the assay with SK-OV-3 ovarian it was 131%; with IGROV1 ovarian it was 133%; in the assay with NCI/ADR-RES ovarian, 106%. Also, the growth with T-47D breast is 132%; in the assay on BT-549 breast, 89.4%; in the assay on MDA-MB-435 melanoma it was 109%; with SW-620 colon, 115%; with MCF7 breast, 94.8%; in the assay on HCT-116 colon, 87.4%. Further, in the assay on HCC-2998 colon, the growth is 95.5%.

Turning to `CCOC(=O)c1c(C)c(C(=O)OCC)n(C)c1C`, the growth was 120% in the assay on OVCAR-8 ovarian; 114% in the assay with OVCAR-5 ovarian; 101% in the assay on OVCAR-4 ovarian; 98% in the assay with SK-OV-3 ovarian; 92.6% in the assay on HS 578T breast; 118% with NCI/ADR-RES ovarian. For the same molecule, the growth is 90.7% in the assay on T-47D breast; 91.5% with BT-549 breast; 101% in the assay with MDA-MB-435 melanoma; 94.5% with SW-620 colon; 127% in the assay with MCF7 breast; 97.9% with HCT-116 colon. The growth was 110% in the assay with HCC-2998 colon and 112% in the assay on KM12 colon.

Consider `COc1ccc2nc3cc(Cl)ccc3c(Nc3cc(C(C)C)c(O)cc3C)c2c1`, for which the growth was 68.7% in the assay with OVCAR-5 ovarian; 30.2% in the assay with OVCAR-4 ovarian; 63.3% in the assay on SK-OV-3 ovarian; 65.5% in the assay with HS 578T breast; 38% with NCI/ADR-RES ovarian; 13.9% in the assay on T-47D breast. For the same molecule, the growth in the assay on BT-549 breast was 57%; in the assay with MDA-MB-435 melanoma it was 30.8%; in the assay with SW-620 colon it was 21.8%; in the assay with MCF7 breast it was 15.5%; in the assay with HCT-116 colon, 1.48% (active); in the assay on HCC-2998 colon it was 37.5%. Further, the growth with KM12 colon was 8.35% (active).

Turning to `Cc1ccc(NC(=O)CSc2nnc3n(Cc4ccccc4)c(=O)c4c(C)c(C(N)=O)sc4n23)cc1`, the growth in the assay on OVCAR-5 ovarian was 75.8%; in the assay on OVCAR-4 ovarian it was -62.3% (active); with SK-OV-3 ovarian it was -7.67% (active); in the assay with IGROV1 ovarian, 50.8%; in the assay with OVCAR-3 ovarian, 9.55% (active); in the assay on HS 578T breast, 6.99% (active). Besides, the growth in the assay on NCI/ADR-RES ovarian is 92.8%; with T-47D breast, -19.7% (active); in the assay on BT-549 breast it was 74.3%; with MDA-MB-435 melanoma it was 31.5%; in the assay on SW-620 colon, 53.7%; in the assay on MCF7 breast, 44.8%. Further, the values for the growth in the assay on HCT-116 colon, in the assay with HCC-2998 colon and in the assay with KM12 colon were 9.8% (active), 34.3% and 51.2%, respectively.

As for `Cc1c(C(N)=O)sc2c1c(=O)n(Cc1ccccc1)c1nnc(S(=O)(=O)CC(=O)Nc3ccc(Cl)cc3)n21`, the growth was 82.7% with OVCAR-5 ovarian; 18.7% in the assay with SK-OV-3 ovarian; 40% in the assay on IGROV1 ovarian; 5.69% (active) in the assay on OVCAR-3 ovarian; 17.8% in the assay on HS 578T breast; 108% with NCI/ADR-RES ovarian. In addition, the growth was 21.8% in the assay on T-47D breast; 75.7% with BT-549 breast; 46.2% in the assay on MDA-MB-435 melanoma; 39.6% in the assay with SW-620 colon; 73.5% with MCF7 breast; 15% in the assay with HCT-116 colon. Also, the growth is 26% with HCC-2998 colon and 55% with KM12 colon.

On to `Cc1nn(-c2ccc(Br)cc2)c2nc3c(nc12)C(=O)C(=O)c1ccccc1-3`, for which the growth with OVCAR-5 ovarian is 100%; with OVCAR-4 ovarian, 88.3%; in the assay with SK-OV-3 ovarian, 93.6%; in the assay with IGROV1 ovarian, 81.9%; with OVCAR-3 ovarian, 101%; with HS 578T breast it was 105%. Further, the growth was 86.4% in the assay on NCI/ADR-RES ovarian; 91.2% in the assay with T-47D breast; 94.7% with BT-549 breast; 110% in the assay with MDA-MB-435 melanoma; 93.5% in the assay with SW-620 colon; 67.3% in the assay on MCF7 breast. The growth in the assay with HCT-116 colon was 86.3%; in the assay with HCC-2998 colon, 93%; with KM12 colon, 103%.

On to `O=C(CSCC(=O)N/N=C/c1ccccc1O)N/N=C\c1ccccc1O`, for which the growth is 56.2% with OVCAR-5 ovarian; 27.5% in the assay with OVCAR-4 ovarian; 27.8% in the assay with SK-OV-3 ovarian; 18.9% in the assay with IGROV1 ovarian; 34.5% with OVCAR-3 ovarian; 26.1% in the assay with NCI/ADR-RES ovarian. In addition, the growth in the assay with T-47D breast is 35.5%; in the assay with BT-549 breast it was 1.06% (active); with MDA-MB-435 melanoma it was 50.9%; in the assay on SW-620 colon, 39.3%; in the assay with MCF7 breast, 19.5%; in the assay on HCT-116 colon, 16.6%. Further, the growth in the assay on HCC-2998 colon is 30.1%; in the assay with KM12 colon it was 37.3%.
